Drawing on PubChem BioAssay AID504848 (National Center for Advancing Translational Sciences (NCATS), 2011), this text covers Potency for 56 molecules.

Out of some 2,300 compounds screened, about 1,400 (61%) were called active. Roughly 29% stayed inconclusive and do not appear here. Calls come from the whole dose curve; as a rule, active = well fitted inhibition curve with a large enough effect; inconclusive = small, poorly fitted or top-dose-only effect, or effect the other way; inactive = no such curve, though single readings can be large or run the other way. The set was probably picked from earlier hits. Some of the results follow.
Potency is the fitted concentration of half-maximal effect.

The test in a line: Confirmation screen for delayed death inhibitors of the malarial parasite plastid, 96 hour incubation. Note: nearly all actives have a fitted effect of over 60% in size. The conditions noted are these: P. falciparum luciferase growth in erythrocytes; series mostly up to 28.7 µM. The procedure, abridged: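 Erythrocytes infected with luciferase-expressing P. falciparum (2% hematocrit, 0.1% parasitemia final) in RPMI 1640 with 0.5% Albumax, exposed to compounds 96 h at 37 C, 5% CO2. Growth inhibition read as decreased luciferase luminescence.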
For `CN(CCNC(=O)C1CCC(=O)N(Cc2cccc(F)c2)C1)CCc1ccccc1` (stereo unspecified), the Potency is 7.08 µM (active).

In the case of `COc1ccccc1CNC(=O)CN1C(=O)NC(c2ccccc2)(c2ccc(C)c(C)c2)C1=O` (stereo unspecified), the Potency is 12.6 µM (active).

Regarding `CC(C)(C)n1nnnc1C(c1ccc2ncccc2c1)N1CCSCC1` (stereo unspecified), the Potency was 11.2 µM (active).

Take `N#Cc1cccc(NC(=O)Cn2c3[n+](c4ccc(C(F)(F)F)cc42)CCCCC3)c1`: the Potency is 0.251 µM (active).

Take `COc1ccc(CCNS(=O)(=O)c2ccc(Br)s2)cc1`: the Potency result is “inactive”.

For `COc1ccc(C(=O)/C=C/C(=O)N(CC(=O)NC2CCCCC2)CC2CCCO2)c(O)c1` (stereo unspecified), the Potency was 12.6 µM (active).

As for `CCOc1ccc(Cl)cc1C1=CC(=O)C[C@H](c2ccc(OC)cc2)C1`, the Potency was 12.6 µM (active).

In the case of `Cc1cc(OCC(=O)N[C@@H](CSCc2ccccc2)C(=O)O)c2c(C)c(C)c(=O)oc2c1`, the Potency was 14.1 µM (active).

Consider `OCCNC(=S)Nc1ccc(Cl)c(Cl)c1`, for which the Potency is 2.24 µM (active).

As to `CCOCCCNC(=S)N1CCN(c2nc(-c3ccccc3)cs2)CC1`, the Potency was 12.6 µM (active).

Turning to `O=C(CN1C2=NCCCN2c2ccccc21)c1ccc2c(c1)OCO2`, the Potency is 7.08 µM (active).

As to `Cc1sc(N/N=C/c2cccnc2)nc1-c1ccccc1`, the Potency was 12.6 µM (active).

With `Cc1cc(C(=O)OC(C)C(=O)Nc2nc(-c3ccccc3)cs2)c(C)o1` (stereo unspecified), the Potency entry is “inactive”.

In the case of `O=C(Nc1ccc(N2CCN(C(=O)c3ccco3)CC2)cc1)c1ccc(F)cc1`, the Potency is 3.98 µM (active).

As for `S=c1[nH]nc(-c2cc(-c3ccccc3)n[nH]2)n1/N=C/C(Br)=C/c1ccccc1`, the Potency was 3.98 µM (active).

`CC(C)C[C@H](NC(=O)c1nc[nH]c1C(=O)N1CCN(C(=O)OC(C)(C)C)CC1)C(=O)OC(C)(C)C`: the Potency is 15.8 µM (active).

As for `COc1cccc([C@@H]2Oc3ccc(OC)cc3C(=O)[C@H]2O)c1`, the Potency is 7.08 µM (active).

On to `Cc1ccc(-c2cc(C(=O)N/N=C/C=C/c3ccco3)c3ccccc3n2)cc1C`, for which the Potency was 14.1 µM (active).

For the molecule `CC1(C)CC(=O)C2=C(C1)OC1=C(C(=O)CC(C)(C)C1)C2c1ccc(O)cc1O`, the Potency was 7.08 µM (active).

Turning to `CC(C)(C)c1ccc(C(=O)Nc2sc3c(c2C(=O)O)CCC3)cc1`, the Potency is 10 µM (active).

In the case of `CN(CC(=O)Nc1ccc(F)c(Cl)c1)S(=O)(=O)c1ccc2c(c1)n(C)c(=O)c(=O)n2C`, the Potency was 10 µM (active).

Regarding `Cc1cc(=O)oc2c1ccc1oc(/C(=N/O)c3ccccc3)c(C)c12`, the Potency is 4.47 µM (active).

As to `COc1ccc2cc3cc(C(=O)N(C)C4CCCCC4)oc3nc2c1`, the Potency was 10 µM (active).

Take `N#CCc1nc(C(c2ccccc2)c2ccccc2)no1`: the Potency is 7.08 µM (active).

Consider `CCOc1ccc(/C=C2\SC(=S)N(C(C(=O)O)c3ccccc3)C2=O)cc1OC` (stereo unspecified), for which the Potency result was “inactive”.

Consider `CCCC(=O)NC(c1ccccc1)c1c(O)ccc2ccccc12` (stereo unspecified), for which the Potency is 4.47 µM (active).

With `COc1ccc(C(=O)NCC(=O)N/N=C/c2ccc([N+](=O)[O-])s2)cc1OC`, the Potency was 6.31 µM (active).

On to `CCOc1ccc(S(=O)(=O)N2CCCC(C(=O)NC3CC3)C2)cc1Cl` (stereo unspecified), for which the Potency is 10 µM (active).

Consider `CCC(=O)N1CCc2cc(S(=O)(=O)N3CCCCCC3)ccc21`, for which the Potency was 12.6 µM (active).

On to `O=C(Nc1ccc(S(=O)(=O)NCc2ccco2)cc1)c1ccc2ccccc2n1`, for which the Potency is 12.6 µM (active).

Consider `O=C(NCc1cccnc1)c1ccc(Cl)c(S(=O)(=O)N2CCOCC2)c1`, for which the Potency is 11.2 µM (active).

`COc1ccc(OC)c(C(=O)NC2CC(C)(C)Cc3c2cnn3-c2ccccc2)c1` (stereo unspecified): the Potency was 11.2 µM (active).

Regarding `COc1ccc(Cn2c(-c3ccccc3)nc3c(c(=O)c4ccccc4n3C)c2=O)cc1`, the Potency was 10 µM (active).

On to `COc1cc(NCc2ccc3nc(N)nc(N)c3c2C)cc(OC)c1OC`, for which the Potency is 0.199 µM (active).

Consider `Cc1ccc(NC(=O)c2cc(C(C)(C)C)nn2Cc2ccccc2)cc1`, for which the Potency is 12.6 µM (active).

For the molecule `CCOC(=O)c1c(NC(=S)N2CCCCC2)sc2c1CCN(C(=O)OCC)C2`, the Potency is 3.98 µM (active).

For the molecule `NC(=O)C1CCN(c2nc(C3CC3)nc3c2nnn3Cc2ccccc2Cl)CC1`, the Potency is 3.16 µM (active).

With `CCN(CC)c1ccc(/C=N/Nc2nc3ccccc3[nH]2)cc1`, the Potency was 2.51 µM (active).

Consider `COc1cc(O)cc(O)c1C(=O)/C=C/c1ccccc1`, for which the Potency is 11.2 µM (active).

Consider `COc1ccc(NS(=O)(=O)c2ccc(N3CCOCC3)c(NC(=O)c3ccc(OC)cc3)c2)cc1`, for which the Potency was 11.2 µM (active).

On to `COc1ccccc1Nc1nnc(SCC(=O)N2CCCC2)s1`, for which the Potency is 2.51 µM (active).

For `C=CCN=c1scc(-c2ccc(F)cc2)n1/N=C/c1ccccn1`, the Potency is 3.98 µM (active).

With `Cc1cc(=O)n2nc(N3CCCC(C(=O)NCc4ccc(Cl)cc4)C3)sc2n1` (stereo unspecified), the Potency is 11.2 µM (active).

For the molecule `CCOC(=O)c1cnc2ccccc2c1NCCc1ccc(OC)c(OC)c1`, the Potency is 5.01 µM (active).

For `Cn1nnnc1Sc1ncnc2scc(-c3ccsc3)c12`, the Potency was 3.98 µM (active).

As to `COc1ccc(NC(=O)Cc2coc3cc(C)c(C(C)C)cc23)cc1S(=O)(=O)N1CCOCC1`, the Potency was 7.94 µM (active).

In the case of `CC(C)N1CCc2c(sc(NC(=S)NC(=O)c3ccccc3)c2C#N)C1`, the Potency is 2 µM (active).

For the molecule `COc1ccc(C)c2sc(NC(=O)CCS(=O)(=O)c3ccccc3)nc12`, the Potency result was “inactive”.

As for `Cc1c(C(=O)N2CCC(n3nccc3NC(=O)C3CC3)CC2)[nH]c2ccc(Cl)cc12`, the Potency was 14.1 µM (active).

`COc1ccccc1-c1cc(C(=O)N/N=C/c2ccc(C)s2)c2ccccc2n1`: the Potency was 5.01 µM (active).

`Cc1cccc(-n2ccc(=O)c(C(=O)Nc3ccc(S(=O)(=O)N4CCOCC4)cc3)n2)c1`: the Potency was 5.01 µM (active).

`Cc1ccc(S(=O)(=O)N2CCN(C(=O)CCc3c[nH]c4ccccc34)CC2)c(C)c1`: the Potency is 14.1 µM (active).

Turning to `CCOC(=O)N1CCN(CC(=O)c2ccc(O)cc2O)CC1`, the Potency is 17.8 µM (active).

Turning to `CCCOc1ccc(/C=C/C(=O)NC2CCCCC2)cc1OC`, the Potency is 15.8 µM (active).

On to `CC1(CCc2ccc3c(c2)OCO3)NCCc2c1[nH]c1ccccc21` (stereo unspecified), for which the Potency was 7.08 µM (active).

In the case of `COC(=O)C1=C(C)NC2=C(C(=O)CC(c3cccs3)C2)C1c1ccsc1` (stereo unspecified), the Potency is 12.6 µM (active).
